Assay outcomes from PubChem.
DUX4 txn inh: blocks DUX4-driven transcriptional activation; 293T-iDUX4 ZSCAN4-Gaussia luciferase reporter, 24 h; stronger effect = lower value; activity change, negative = inhibition, % (concentration not given with the values); 0.8% of 37,000 active; AID 1224904;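 active means mean inhibition of at least 10% in the main channel, exceeding the control channel by a set limit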
Numbers stand for hits; – = inactive; ! = a repeat was not active. This excerpt belongs to a sample that is enriched for hits.

SMILES	DUX4 txn inh
COc1ccc2c3c([nH]c2c1)[C@H](CO)N(Cc1cccc(Cl)c1)CC31CCN(C(C)=O)CC1	-67
O=C(N[C@H]1CC[C@@H](CCNS(=O)(=O)c2ccc(F)cc2)O[C@@H]1CO)C1CCC1	–
CO[C@H]1CN(C)C(=O)c2cc(NC(=O)Cc3ccccc3)ccc2OC[C@@H](C)NC[C@H]1C	–
CN(C)CC(=O)N1[C@H](CO)[C@@H](c2ccccc2)C12CN(C(=O)c1ccc(F)cc1)C2	–
CCCC#Cc1ccc([C@H]2[C@H](CO)N3CCCCN(Cc4ccncc4)C[C@@H]23)cc1	–
COc1cccc(CN2CC3(CCN(C)CC3)c3c([nH]c4cc(OC)ccc34)[C@@H]2CO)c1	–
CNC[C@H]1Oc2ccc(NS(=O)(=O)c3cccs3)cc2C(=O)N([C@H](C)CO)C[C@H]1C	–
C/C=C/c1ccc([C@H]2[C@@H](CO)N3CCCCN(S(=O)(=O)c4cccc(C)c4)C[C@@H]23)cc1	-44
CN(C)CC#Cc1ccc([C@@H]2[C@H](CO)N3CCCCN(C(=O)Nc4cc(F)ccc4F)C[C@@H]23)cc1	–
OC[C@H]1[C@@H](c2ccc(-c3cccc(F)c3)cc2)[C@H]2CN(CCC(F)(F)F)CCCCN21	-47
COc1ccc2c3c([nH]c2c1)[C@@H](CO)N(Cc1ccc(F)cc1)CC31CN(C)C1	–
C[C@H](CO)N1C[C@H](C)[C@@H](CN(C)S(=O)(=O)c2cccc(C#N)c2)OCc2ccccc2-c2c(n(C)c3ccccc23)C1=O	–
COc1ccc(C#Cc2ccc([C@@H]3[C@@H](CO)N4CCCCN(Cc5ccncc5)C[C@@H]34)cc2)cc1	-45
Cn1cnc(S(=O)(=O)N2CCCCN3[C@H](CO)[C@H](c4ccc(-c5cccc(F)c5)cc4)[C@@H]3C2)c1	–
O=S(=O)(c1ccccc1)N1C[C@H]2[C@@H](c3ccccc31)[C@@H](CO)N2Cc1ccccn1	–
CO[C@H]1CN(C)C(=O)c2ccc(NC(=O)Nc3cc(F)ccc3F)cc2OC[C@H](C)N(C)C[C@@H]1C	–
COc1ccc2c3c(n(C)c2c1)[C@@H](CO)N(CC1CC1)CC31CCN(C(=O)CC2CC2)CC1	–
O=C(C1CCC1)N1CC2(C1)[C@@H](c1ccccc1)[C@@H](CO)N2CCC(F)(F)F	–
C[C@H]1CN([C@@H](C)CO)C(=O)CCCn2nncc2CO[C@H]1CN(C)Cc1ccc(O)cc1	–
COc1ccc(NC(=O)Nc2cccc3c2O[C@H](CN(C)C(=O)NC2CCCCC2)[C@@H](C)CN([C@@H](C)CO)C3=O)cc1	–
C[C@H]1CN([C@@H](C)CO)C(=O)c2c(c3ccccc3n2C)-c2ccccc2CO[C@H]1CN(C)S(=O)(=O)CC(F)(F)F	–
COc1ccc2c3c([nH]c2c1)[C@@H](CO)N(C(=O)c1ccc(F)cc1)CC31CCN(C(=O)NC(C)C)CC1	-16
COc1ccc(C#Cc2ccc([C@@H]3[C@@H](CO)N4CCCCN(C)C[C@H]34)cc2)cc1	–
O=C(C[C@@H]1CC[C@H]2[C@@H](COC[C@H](O)CN2S(=O)(=O)c2cccc(F)c2)O1)Nc1ccccc1	–
C[C@@H]1CN([C@H](C)CO)C(=O)c2c(c3ccccc3n2C)-c2ccccc2CO[C@H]1CN(C)C	–
SMILES	DUX4 txn inh
COc1ccc2c3c(n(C)c2c1)[C@@H](CO)N(CC1CC1)CC31CCN(C(=O)c2ccccc2)CC1	-32
Fc1cccc(CN2[C@@H]3CNC[C@H]2C3c2ccc(-c3cccnc3)cc2)c1 (stereo partly specified)	–
COc1ccc(NC(=O)N2CCCCN3[C@H](C2)[C@H](c2ccc(C#CCC(C)C)cc2)[C@@H]3CO)cc1	–
COCC(=O)N1CC(=O)N2[C@@H](CO)[C@@H](c3ccc(C#Cc4cccnc4)cc3)[C@@H]2C1	–
COc1ccc(S(=O)(=O)N(C)C[C@H]2Oc3ccc(N(C)C)cc3CC(=O)N([C@@H](C)CO)C[C@H]2C)cc1	–
COc1ccc(NC(=O)N2C[C@@H](O)COC[C@@H]3O[C@H](CC(=O)NCc4ccccc4OC)CC[C@H]32)cc1	–
O=C(C[C@@H]1CC[C@H]2[C@@H](COC[C@H](O)CN2C(=O)Nc2ccccc2)O1)NCCCN1CCOCC1	–
Cc1ccccc1-c1ccc([C@H]2[C@H]3CN(C(=O)Nc4cccc(F)c4)CCCCN3[C@H]2CO)cc1	–
O=C(C[C@@H]1CC[C@@H]2[C@H](COC[C@H](O)CN2S(=O)(=O)c2ccccc2Cl)O1)NCc1ccccc1Cl	–
CCC(=O)N1[C@@H]2Cn3c(cccc3=O)[C@H]1[C@@H](C(=O)NC1Cc3ccccc3C1)[C@@H]2CO	–
COc1ccc2c3c(n(C)c2c1)[C@@H](CO)N(C)CC31CCN(CC2CC2)CC1	–
CCN(C[C@@H]1N[C@@H](CO)[C@H]1c1ccc(-c2ccc(F)cc2)cc1)C(=O)CN(C)C	–
Cc1ccccc1S(=O)(=O)N1CCCCN2[C@H](CO)[C@@H](c3ccc(-c4cccc(F)c4)cc3)[C@H]2C1	-39
COc1ccc(NC(=O)N2CCCCN3[C@H](CO)[C@@H](c4ccc(C#CCC(C)C)cc4)[C@H]3C2)cc1	–
COc1cccc(NC(=O)N2CC(=O)N3[C@H](CO)[C@@H](c4ccc(C#CC5CCCCC5)cc4)[C@H]3C2)c1	–
CN1CCN(C(=O)C[C@@H]2C=C[C@@H](NC(=O)Cc3ccccn3)[C@H](CO)O2)CC1	–
CC(C)CC#Cc1ccc([C@H]2[C@@H](CO)N3C(=O)CN(C(=O)Cc4ccccc4)C[C@H]23)cc1	–
CC(=O)N1CC(=O)N2[C@@H](CO)[C@H](c3ccc(C#Cc4cccnc4)cc3)[C@@H]2C1	–
O=C(C1CCCCC1)N1CC2(C1)[C@@H](c1ccccc1)[C@@H](CO)N2Cc1ccc(Cl)cc1	–
C[C@@H]1CN([C@H](C)CO)C(=O)CCCn2nncc2CO[C@H]1CN(C)Cc1ccc(C(=O)Nc2ccccc2N)cc1	-22
CN(C)C(=O)c1ccc(-c2ccc([C@@H]3[C@@H](CO)N4CCCCN(CCC(F)(F)F)C[C@@H]34)cc2)cc1	–
O=C(Nc1ccccc1F)N1CC2(C1)[C@H](c1ccccc1)[C@H](CO)N2C(=O)CC1CC1	–
O=C(Cc1ccccc1)N1CC(=O)N2[C@H](C1)[C@@H](c1ccc(C#CCc3ccccc3)cc1)[C@@H]2CO	-34
C[C@H]1CN([C@@H](C)CO)C(=O)CCCn2nncc2CO[C@@H]1CN(C)Cc1ccc(C(=O)O)cc1	–
O=C(Nc1ccc(F)cc1)N1C[C@@H]2N[C@H](C1)C2c1ccc(-c2cccnc2)cc1 (stereo partly specified)	-37!
SMILES	DUX4 txn inh
COc1ccc(C#Cc2ccc([C@H]3[C@@H](CO)N4CCCCN(C)C[C@@H]34)cc2)cc1	–
COc1ccc2c3c([nH]c2c1)[C@H](CO)N(Cc1ccc(Cl)cc1)CC31CCN(C(=O)CN(C)C)CC1	–
Cc1ccccc1S(=O)(=O)N1CCCCN2[C@H](C1)[C@H](c1ccc(-c3cccc(F)c3)cc1)[C@@H]2CO	-19
C[C@H](CO)N1C[C@H](C)[C@@H](CN(C)Cc2ccc(C(=O)Nc3ccccc3N)cc2)OCc2cnnn2CCCC1=O	-20
CN(C)C(=O)c1ccc(-c2ccc3c(c2)[C@@H]2[C@@H](CCN2C(=O)C2CCOCC2)[C@@H](CO)N3C)cc1	–
Cc1cccc(-c2ccc([C@@H]3[C@H](CO)N4CCCCN(S(=O)(=O)c5ccccc5F)C[C@@H]34)cc2)c1	–
